From PubChem BioAssay (EPA / NIEHS)
Inconclusive results are not listed. Calls of active or inactive are those of the source. Rule for the calls, unless noted: active = hit-call score of the fitted dose curve at least 0.9, where 1 is the maximum; inactive = score below 0.9.

Key:
[1] = target: Paired box protein Pax-6 (Homo sapiens) (UniProt P26367); experiment: ATG_Pax6_CIS: Attagene CIS-FACTORIAL HepG2 Assay for human Paired Box 6 (PAX6) (AID 2282956); settings: HepG2 CIS-FACTORIAL PAX6 reporter transcription, RNA readout; actives raise or lower the signal
Chain of Paired box protein Pax-6 (Homo sapiens) (P26367 whole entry, looked up): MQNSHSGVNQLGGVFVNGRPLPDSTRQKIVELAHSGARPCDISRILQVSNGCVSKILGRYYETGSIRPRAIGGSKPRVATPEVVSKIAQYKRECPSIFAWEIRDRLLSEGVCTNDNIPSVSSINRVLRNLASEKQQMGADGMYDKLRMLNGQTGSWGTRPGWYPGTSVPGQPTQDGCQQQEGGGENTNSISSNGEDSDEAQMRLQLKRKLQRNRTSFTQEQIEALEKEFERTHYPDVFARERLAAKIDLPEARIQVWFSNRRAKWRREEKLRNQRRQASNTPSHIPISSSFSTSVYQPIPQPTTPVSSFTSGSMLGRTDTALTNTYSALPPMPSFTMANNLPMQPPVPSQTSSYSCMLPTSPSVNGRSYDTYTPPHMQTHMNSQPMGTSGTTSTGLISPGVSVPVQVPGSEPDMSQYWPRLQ
Procedure, shortened: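 Read-out is reporter transcript level, measured by RT-PCR with fluorescent primer extension and capillary electrophoresis after 24 h dosing of transfected HepG2 cells. Activity in either direction fitted relative to DMSO control.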

[2] = ATG_PXRE_CIS: Attagene CIS-FACTORIAL HepG2 Assay for human Pregnane X Receptor Element (PXRE) (AID 2282957); settings: HepG2 Attagene CIS-FACTORIAL PXRE reporter, mRNA; actives raise or lower the signal
Procedure, shortened: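 Using HepG2 transfected with multiple reporter transcription units, endogenous factor-driven transcription was scored as reporter mRNA after 24 h exposure.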

[3] = ATG_PPRE_CIS: Attagene CIS-FACTORIAL HepG2 Assay for human Peroxisome Proliferator-activated Response Element (PPRE) (AID 2282958); settings: HepG2 PPRE cis-element reporter, Attagene transcription factor profiling; actives raise or lower the signal
Procedure, shortened: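 Measured endpoint: PPRE-controlled reporter mRNA, detected by RT-PCR and capillary electrophoresis fluorescence, from transiently transfected HepG2 cells 24 h after dosing. Curves fitted in both directions using DMSO baseline.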

[4] = ATG_RORE_CIS: Attagene CIS-FACTORIAL HepG2 Assay for human RAR-related Orphan Receptor Element (RORE) (AID 2282959); settings: HepG2 Attagene cis-factorial RORE reporter, mRNA; actives raise or lower the signal
Procedure, shortened: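 Transiently transfected HepG2 reporter cells were treated 24 h. Reporter transcripts were detected by RT-PCR and capillary electrophoresis, with bidirectional fitting against DMSO.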

[5] = ATG_Sox_CIS: Attagene CIS-FACTORIAL HepG2 Assay for human SRY-box transcription factor (SOX) (AID 2282960); settings: HepG2 Attagene cis-factorial SOX reporter, mRNA; actives raise or lower the signal
Procedure, shortened: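 Gain- or loss-of-signal endpoint, fitted bidirectionally with DMSO as negative control. Based on reporter mRNA from transfected HepG2 cells harvested 24 h post-treatment and quantified via RT-PCR and capillary electrophoresis.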

[6] = ATG_SREBP_CIS: Attagene CIS-FACTORIAL HepG2 Assay for human Sterol Regulatory Element Binding (SREBP) (AID 2282962); settings: HepG2 Attagene cis-factorial SREBP reporter, mRNA; actives raise or lower the signal
Procedure, shortened: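 Endogenous SREBP activity read as cis-element-driven reporter transcript in transiently transfected HepG2, 24 h post-dosing; quantified via RT-PCR plus capillary electrophoresis of fluorescent fragments. Gain or loss of signal fitted relative to DMSO baseline.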

[7] = target: Signal transducer and activator of transcription 3 (Homo sapiens) (UniProt P40763); experiment: ATG_STAT3_CIS: Attagene CIS-FACTORIAL HepG2 Assay for human Signal Transducer and Activator of Transcription 3 (STAT3) (AID 2282963); settings: HepG2, Attagene cis-factorial STAT3 reporter transcription; actives raise or lower the signal
Chain of Signal transducer and activator of transcription 3 (Homo sapiens) (P40763 whole entry, looked up): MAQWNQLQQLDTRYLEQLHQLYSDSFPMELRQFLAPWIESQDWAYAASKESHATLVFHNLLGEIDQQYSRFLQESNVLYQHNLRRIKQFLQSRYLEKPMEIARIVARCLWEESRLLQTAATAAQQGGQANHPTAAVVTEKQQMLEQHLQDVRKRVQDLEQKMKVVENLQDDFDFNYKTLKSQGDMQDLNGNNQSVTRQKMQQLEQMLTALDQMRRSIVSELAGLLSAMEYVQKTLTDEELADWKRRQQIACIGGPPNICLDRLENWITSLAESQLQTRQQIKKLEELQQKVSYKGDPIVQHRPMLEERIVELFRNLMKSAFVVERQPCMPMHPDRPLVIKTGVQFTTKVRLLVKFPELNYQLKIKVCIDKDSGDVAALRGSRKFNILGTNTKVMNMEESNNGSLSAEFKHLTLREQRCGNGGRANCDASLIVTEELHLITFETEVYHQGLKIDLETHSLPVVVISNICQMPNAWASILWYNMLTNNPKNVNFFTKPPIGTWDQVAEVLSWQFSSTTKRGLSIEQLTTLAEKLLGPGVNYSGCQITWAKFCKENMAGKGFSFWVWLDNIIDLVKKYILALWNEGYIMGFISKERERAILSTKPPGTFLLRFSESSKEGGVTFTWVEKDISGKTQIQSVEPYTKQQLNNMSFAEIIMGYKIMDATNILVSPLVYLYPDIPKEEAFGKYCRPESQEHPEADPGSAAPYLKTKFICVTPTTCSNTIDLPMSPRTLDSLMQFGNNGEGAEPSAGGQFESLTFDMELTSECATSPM
Procedure, shortened: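 Readout is reporter transcript quantified by RT-PCR and capillary electrophoresis, with 6-FAM primer extension and HpaI digestion. Total RNA is taken 24 h after dosing transiently transfected HepG2 carrying cis-regulated reporter units. Bidirectional fit against DMSO.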

[8] = ATG_TA_CIS: Attagene CIS-FACTORIAL HepG2 Assay for human TA Basal Promoter (AID 2282964); settings: HepG2 Attagene CIS-factorial TA basal promoter reporter; actives raise or lower the signal
Procedure, shortened: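 Cis-factorial format in HepG2: reporters report endogenous factors, not chimeric Gal4 fusions. After 24 h treatment, reporter transcripts were measured by RT-PCR-capillary electrophoresis fluorescence, analysed bidirectionally versus DMSO.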

[9] = ATG_TAL_CIS: Attagene CIS-FACTORIAL HepG2 Assay for human TAL Basal Promoter (AID 2282966); settings: HepG2 Attagene cis-factorial TAL promoter reporter; actives raise or lower the signal;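 note: background control endpoint measuring basal TAL promoter reporter mRNA not a specific factor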
Procedure, shortened: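 After 24 hours of chemical exposure, transfected HepG2 cells yielded RNA that was converted to 6-FAM-labelled, HpaI-digested reporter fragments for capillary electrophoresis. Values derive from bidirectional fitting against DMSO controls.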

[10] = ATG_TGFb_CIS: Attagene CIS-FACTORIAL HepG2 Assay for human Transforming Growth Factor (TGF) (AID 2282967); settings: HepG2 Attagene CIS TGFb reporter, mRNA transcription; actives raise or lower the signal
Procedure, shortened: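 Multiplexed cis-reporter HepG2 system, 24 h treatment; mRNA induction read by fluorescence after RT-PCR and CE; DMSO negative control, bidirectional curve fitting.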

[11] = ATG_VDRE_CIS: Attagene CIS-FACTORIAL HepG2 Assay for human Vitamin D Receptor Element (VDRE) (AID 2282968); settings: HepG2 VDRE cis-reporter transcription, actives raise or lower the signal
Procedure, shortened: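 Readout is VDRE-driven reporter mRNA reflecting endogenous factor activity in human HepG2 cells, sampled 24 h post-dose. Quantification used labelled RT-PCR products separated by capillary electrophoresis; bidirectional analysis relative to DMSO.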

[12] = target: Nuclear receptor subfamily 1 group I member 3 (Homo sapiens) (UniProt Q14994); experiment: ATG_CAR_TRANS: Attagene TRANS-FACTORIAL HepG2 Assay for human Constitutive Androstane Receptor (CAR) (AID 2282969; active = hit-call score of the fitted dose curve at least 0.9, where 1 is the maximum;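 note: activators raise reporter mRNA above DMSO so AC50 marks induction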); settings: HepG2 Attagene TRANS-FACTORIAL CAR reporter
Chain of Nuclear receptor subfamily 1 group I member 3 (Homo sapiens) (Q14994 whole entry, looked up, the tested form may be a part): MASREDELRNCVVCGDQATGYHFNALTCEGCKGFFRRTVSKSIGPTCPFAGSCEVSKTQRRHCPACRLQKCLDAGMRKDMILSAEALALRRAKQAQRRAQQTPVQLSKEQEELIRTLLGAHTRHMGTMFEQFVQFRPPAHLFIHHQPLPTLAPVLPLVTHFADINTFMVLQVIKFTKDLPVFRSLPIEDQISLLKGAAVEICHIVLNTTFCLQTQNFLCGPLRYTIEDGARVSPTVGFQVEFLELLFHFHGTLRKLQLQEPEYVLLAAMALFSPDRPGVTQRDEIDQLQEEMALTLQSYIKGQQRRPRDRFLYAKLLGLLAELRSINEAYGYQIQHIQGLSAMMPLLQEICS
Procedure, shortened: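 Signal is reporter mRNA induction relative to DMSO, measured 24 h after dosing by RT-PCR with fluorescent primer extension and capillary electrophoresis. Human HepG2 liver cells carried transiently transfected chimeric NR-Gal4/GAL4-UAS reporter constructs.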

[13] = target: X-box-binding protein 1 (Homo sapiens) (UniProt P17861); experiment: ATG_Xbp1_CIS: Attagene CIS-FACTORIAL HepG2 Assay for human X-box Binding Protein 1 (XBP1) (AID 2282972); settings: HepG2 XBP1 cis-element reporter, Attagene multiplex; actives raise or lower the signal
Chain of X-box-binding protein 1 (Homo sapiens) (P17861 whole entry, looked up): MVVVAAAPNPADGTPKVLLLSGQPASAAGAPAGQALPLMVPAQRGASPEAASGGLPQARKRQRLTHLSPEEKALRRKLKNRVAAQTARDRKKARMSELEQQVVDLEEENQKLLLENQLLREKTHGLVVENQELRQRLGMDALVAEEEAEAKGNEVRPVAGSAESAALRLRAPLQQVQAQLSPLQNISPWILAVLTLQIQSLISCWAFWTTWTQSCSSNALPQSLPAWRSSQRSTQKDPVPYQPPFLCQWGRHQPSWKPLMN
Procedure, shortened: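 Reporter transcripts were quantified by RT-PCR with fluorescent primer extension and capillary electrophoresis after 24 h chemical exposure. Cells: transiently transfected HepG2 carrying cis-regulated reporter constructs; data fitted bidirectionally relative to DMSO.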

[14] = ATG_M_19_TRANS: Attagene TRANS-FACTORIAL HepG2 Assay for M19 Transcription Factor (Internal Marker) (AID 2282974; active = hit-call score of the fitted dose curve at least 0.9, where 1 is the maximum); settings: HepG2 Attagene TRANS-FACTORIAL M19 internal marker reporter
Procedure, shortened: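 Using RT-PCR and capillary electrophoresis, reporter mRNA from transiently transfected human HepG2 cells was quantified following 24 h exposure; activity was fitted in the positive direction against DMSO.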

[15] = ATG_GAL4_TRANS: Attagene TRANS-FACTORIAL HepG2 Assay for GAL4 (Internal Marker) (AID 2282976; active = hit-call score of the fitted dose curve at least 0.9, where 1 is the maximum); settings: HepG2 Attagene TRANS GAL4 internal marker reporter
Procedure, shortened: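 First, HepG2 cells were transfected with reporter units under GAL4-UAS control. Next, they were treated with chemical for 24 h. Finally, RNA was reverse-transcribed, PCR-amplified, FAM-labelled and resolved by capillary electrophoresis, with induction scored against DMSO.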

[16] = ATG_TCF_b_cat_CIS: Attagene CIS-FACTORIAL HepG2 Assay for human T-Cell-Factor with beta-catenin (TCF/b-cat) (AID 2282965); settings: HepG2 TCF/beta-catenin cis-reporter transcription, actives raise or lower the signal
Procedure, shortened: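 Endogenous transcription factor activity is captured through cis-promoter reporter constructs transiently introduced into human HepG2 liver cells. Induced reporter mRNA is measured after 24 h and fitted bidirectionally relative to DMSO.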

[17] = target: Transcription factor Sp1 (Homo sapiens) (UniProt P08047); experiment: ATG_Sp1_CIS: Attagene CIS-FACTORIAL HepG2 Assay for human Specificity Protein 1 (Sp1) (AID 2282961); settings: HepG2 Sp1 cis-reporter transcription, actives raise or lower the signal
Chain of Transcription factor Sp1 (Homo sapiens) (P08047 whole entry, looked up, the tested form may be a part): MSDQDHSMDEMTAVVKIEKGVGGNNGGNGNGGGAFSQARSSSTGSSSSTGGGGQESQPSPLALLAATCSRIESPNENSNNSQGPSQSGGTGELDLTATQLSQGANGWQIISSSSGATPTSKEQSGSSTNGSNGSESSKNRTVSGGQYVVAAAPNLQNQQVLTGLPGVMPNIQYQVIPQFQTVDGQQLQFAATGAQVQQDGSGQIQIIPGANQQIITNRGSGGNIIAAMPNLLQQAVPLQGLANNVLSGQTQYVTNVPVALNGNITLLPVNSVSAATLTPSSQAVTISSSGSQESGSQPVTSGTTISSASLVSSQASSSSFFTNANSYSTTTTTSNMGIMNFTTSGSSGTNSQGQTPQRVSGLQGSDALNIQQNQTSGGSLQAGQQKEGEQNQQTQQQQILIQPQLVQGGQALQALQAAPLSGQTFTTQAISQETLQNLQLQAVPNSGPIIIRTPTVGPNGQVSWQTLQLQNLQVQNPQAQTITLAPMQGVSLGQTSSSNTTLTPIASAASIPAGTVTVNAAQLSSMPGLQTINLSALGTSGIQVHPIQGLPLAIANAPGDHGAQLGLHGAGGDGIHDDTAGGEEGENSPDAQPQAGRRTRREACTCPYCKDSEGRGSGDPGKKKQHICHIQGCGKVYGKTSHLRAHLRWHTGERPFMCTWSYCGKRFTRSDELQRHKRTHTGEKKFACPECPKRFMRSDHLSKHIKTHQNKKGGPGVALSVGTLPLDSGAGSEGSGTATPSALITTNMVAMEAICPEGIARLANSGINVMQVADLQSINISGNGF
Procedure, shortened: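 Endpoint reflects endogenous Sp1 transcriptional activity, not an exogenous fusion protein: HepG2 cells with transfected cis-regulated reporters, 24 h dosing, RT-PCR/capillary electrophoresis mRNA read-out, DMSO-normalised bidirectional fit.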

[18] = target: Steroid hormone receptor ERR1 (Homo sapiens) (UniProt P11474); experiment: ATG_ERRa_TRANS: Attagene TRANS-FACTORIAL HepG2 Assay for human Estrogen-Related Receptor alpha (ERRa) (AID 2282971; active = hit-call score of the fitted dose curve at least 0.9, where 1 is the maximum); settings: HepG2 Attagene TRANS reporter, ERRa transactivation
Chain of Steroid hormone receptor ERR1 (Homo sapiens) (P11474 whole entry, looked up, the tested form may be a part): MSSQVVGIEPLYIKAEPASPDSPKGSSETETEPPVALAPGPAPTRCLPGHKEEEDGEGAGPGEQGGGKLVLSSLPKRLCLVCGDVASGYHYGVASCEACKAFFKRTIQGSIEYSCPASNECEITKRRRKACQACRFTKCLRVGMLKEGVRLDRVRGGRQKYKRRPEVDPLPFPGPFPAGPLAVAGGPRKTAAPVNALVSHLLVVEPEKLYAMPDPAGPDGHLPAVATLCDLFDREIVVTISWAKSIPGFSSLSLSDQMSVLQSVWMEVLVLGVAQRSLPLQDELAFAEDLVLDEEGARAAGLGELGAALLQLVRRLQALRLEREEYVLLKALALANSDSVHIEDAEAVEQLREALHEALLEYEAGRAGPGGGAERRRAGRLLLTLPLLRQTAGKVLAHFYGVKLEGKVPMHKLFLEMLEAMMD
Procedure, shortened: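 Reporter transcript induction was quantified by RT-PCR and capillary electrophoresis of FAM-labelled, HpaI-cut products after 24 h treatment of HepG2 cells carrying transiently transfected GAL4-UAS reporter units and an exogenous ERRa-Gal4 fusion; activity scored as increase over DMSO.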

[19] = target: Estrogen receptor (Homo sapiens) (UniProt P03372); experiment: ATG_ERa_TRANS: Attagene TRANS-FACTORIAL HepG2 Assay for human Estrogen Receptor alpha (ERa) (AID 2282970; active = hit-call score of the fitted dose curve at least 0.9, where 1 is the maximum); settings: HepG2 Attagene TRANS ERa GAL4 reporter, mRNA
Chain of Estrogen receptor (Homo sapiens) (P03372 whole entry, looked up, the tested form may be a part): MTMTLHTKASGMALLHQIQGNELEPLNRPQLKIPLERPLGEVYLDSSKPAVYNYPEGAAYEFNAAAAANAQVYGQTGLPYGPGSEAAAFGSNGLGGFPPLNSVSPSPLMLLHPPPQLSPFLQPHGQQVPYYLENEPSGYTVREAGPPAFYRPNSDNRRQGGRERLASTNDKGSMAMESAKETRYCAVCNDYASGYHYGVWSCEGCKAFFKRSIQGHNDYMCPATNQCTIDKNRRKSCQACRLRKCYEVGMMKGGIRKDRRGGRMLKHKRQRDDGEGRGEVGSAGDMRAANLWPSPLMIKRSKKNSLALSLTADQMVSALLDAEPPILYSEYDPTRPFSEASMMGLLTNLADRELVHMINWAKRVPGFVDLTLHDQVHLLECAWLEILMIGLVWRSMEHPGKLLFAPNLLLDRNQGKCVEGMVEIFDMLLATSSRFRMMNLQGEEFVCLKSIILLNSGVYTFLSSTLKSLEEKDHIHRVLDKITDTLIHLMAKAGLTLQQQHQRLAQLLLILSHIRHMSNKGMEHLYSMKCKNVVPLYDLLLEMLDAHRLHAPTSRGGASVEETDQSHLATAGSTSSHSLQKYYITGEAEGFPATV
Procedure, shortened: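 Liver-derived HepG2 cells expressing chimeric nuclear receptor-Gal4 proteins from transient transfection were exposed for 24 hours. Gain of reporter mRNA signal versus DMSO, read by capillary electrophoresis of FAM-labelled PCR products, was recorded.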

[20] = target: Estrogen-related receptor gamma (Homo sapiens) (UniProt P62508); experiment: ATG_ERRg_TRANS: Attagene TRANS-FACTORIAL HepG2 Assay for human Estrogen-Related Receptor gamma (ERRg) (AID 2282977; active = hit-call score of the fitted dose curve at least 0.9, where 1 is the maximum;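 note: hits increase reporter signal over DMSO so potencies reflect activators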); settings: HepG2 Attagene TRANS reporter, ERRg transactivation
Chain of Estrogen-related receptor gamma (Homo sapiens) (P62508 whole entry, looked up, the tested form may be a part): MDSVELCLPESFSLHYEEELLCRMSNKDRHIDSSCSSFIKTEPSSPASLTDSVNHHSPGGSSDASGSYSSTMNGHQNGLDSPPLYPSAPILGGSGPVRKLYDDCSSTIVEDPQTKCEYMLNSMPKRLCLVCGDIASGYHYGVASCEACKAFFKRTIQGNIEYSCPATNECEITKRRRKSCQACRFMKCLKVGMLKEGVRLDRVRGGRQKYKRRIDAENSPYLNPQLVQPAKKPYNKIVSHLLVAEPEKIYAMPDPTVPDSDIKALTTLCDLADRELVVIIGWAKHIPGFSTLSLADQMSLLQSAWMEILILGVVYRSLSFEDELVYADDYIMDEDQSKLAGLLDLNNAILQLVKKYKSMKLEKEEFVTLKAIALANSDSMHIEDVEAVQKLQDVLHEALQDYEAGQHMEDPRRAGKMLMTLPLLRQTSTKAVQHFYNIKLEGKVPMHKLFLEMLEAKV
Procedure, shortened: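 Induction of reporter transcripts through a chimeric NR-Gal4 protein is quantified in transfected human HepG2 liver cells after 24 h chemical exposure, using RT-PCR with capillary electrophoresis detection and DMSO as baseline.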

Measured: AC50

CCOCCOCCOCC
not listed: [16] | [17] | [18] | [19] | [20]
inactive: all other assays above

C[Si](C)(C)O[Si](C)(C)C
not listed: [12] | [17] | [18] | [19] | [20]
inactive: all other assays above

Nc1ccc(Cl)c([N+](=O)[O-])c1
active: [2] 37.6 µM
not listed: [4] | [12] | [17] | [18] | [19] | [20]
inactive: all other assays above

Cc1cccc(Nc2ccccc2)c1
inactive: [4] | [5] | [7] | [8] | [16] | [9] | [10] | [12]
active: [1] 120 µM | [2] 26.6 µM | [17] 127 µM | [6] 100 µM | [11] 58.2 µM | [13] 133 µM

CCCCCCCCN1CCCC1=O
active: [1] 144 µM | [2] 26.2 µM | [7] 168 µM
not listed: [3] | [14] | [15] | [18] | [19] | [20]
inactive: all other assays above

CC(C)Nc1nc(N)nc(Cl)n1
not listed: [4] | [6] | [12] | [15] | [18] | [19] | [20]
inactive: all other assays above

ON=C1CCCCC1
not listed: [3] | [14] | [19] | [20]
inactive: all other assays above

CCCC(=O)C(CC)Sc1ccoc1C (stereo not drawn)
active: [2] 5.68 µM | [11] 26.7 µM | [19] 16 µM | [13] 25.8 µM
not listed: [3] | [14] | [15] | [18] | [20]
inactive: all other assays above

CS(=O)(=O)c1ccc(C2=C(c3ccccc3)C(=O)OC2)cc1
active: [2] 20.1 µM
not listed: [4] | [6] | [11] | [19] | [20]
inactive: all other assays above

COc1ccccc1[N+](=O)[O-]
active: [2] 71.7 µM
not listed: [3] | [14] | [15] | [19]
inactive: all other assays above

CC(C)(CO)[C@@H](O)C(=O)NCCC(=O)O
active: [2] 53.4 µM
not listed: [4] | [14] | [16] | [18] | [20]
inactive: all other assays above

N[C@@H](Cc1cc(I)c(Oc2cc(I)c(O)c(I)c2)c(I)c1)C(=O)O
active: [2] 6.42 µM | [3] 22.1 µM | [6] 22.7 µM | [11] 18.8 µM
not listed: [4] | [8] | [15] | [18] | [19] | [20]
inactive: all other assays above

CC(=O)CC(=O)Nc1ccccc1
not listed: [4] | [6] | [8] | [12] | [14] | [18] | [19] | [20]
inactive: all other assays above

CC(=O)O[C@@H]1CC2CCC1(C)C2(C)C (stereo partly drawn)
not listed: [3] | [18] | [19] | [20]
inactive: all other assays above

COc1ccc(N=Nc2cc(C)c(N=Nc3ccc(S(=O)(=O)O)cc3)cc2OC)cc1
active: [1] 100 µM | [2] 23.1 µM | [4] 8.45 µM | [17] 175 µM | [6] 162 µM | [7] 162 µM | [10] 172 µM
not listed: [3] | [15] | [18] | [19] | [20]
inactive: all other assays above

O=C(O)COCC(=O)O
not listed: [3] | [14] | [18] | [19] | [20]
inactive: all other assays above

Cc1ccc2c(c1)C(=O)OC2=O
not listed: [4] | [15] | [17] | [18] | [19] | [20]
inactive: all other assays above
